Data taken from the supplement of paper PMC4466140.

Target: AgAbp1
Test: SPOT peptide array binding signal intensity (averaged, normalized) (arbitrary units (background-subtracted, floor 0; scale differs between SH3 domains)); higher = stronger binding of the SH3 domain to the peptide
Outline: (§1)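 The binding signal is the normalized, background-subtracted spot intensity averaged over replicates; its arbitrary units differ between domains. It was obtained by incubating 10 μg/ml GST-fused SH3 domains from four yeast species overnight at 4°C in TBS-based blocking buffer on cellulose membranes with synthetic 15-mer peptides, cysteines replaced by serines, then detecting with anti-GST antibody, HRP anti-mouse secondary and luminol.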

| Binder | SPOT peptide array binding signal intensity |
| --- | --- |
| VNFRRIPTGPDSPPT | ≤ 0 |

Target: AgBbc1
Test: as above
Outline: as §1

| Binder | SPOT peptide array binding signal intensity |
| --- | --- |
| VNFRRIPTGPDSPPT | 2.5 |

Target: AgBem1-D1
Test: as above
Outline: as §1

| Binder | SPOT peptide array binding signal intensity |
| --- | --- |
| VNFRRIPTGPDSPPT | 13 |

Target: AgBzz1-D1
Test: as above
Outline: as §1

| Binder | SPOT peptide array binding signal intensity |
| --- | --- |
| VNFRRIPTGPDSPPT | 23 |

Target: AgBzz1-D2
Test: as above
Outline: as §1

| Binder | SPOT peptide array binding signal intensity |
| --- | --- |
| VNFRRIPTGPDSPPT | 258 |

Target: AgCyk3
Test: as above
Outline: as §1

| Binder | SPOT peptide array binding signal intensity |
| --- | --- |
| VNFRRIPTGPDSPPT | ≤ 0 |

Target: AgFus1
Test: as above
Outline: as §1

| Binder | SPOT peptide array binding signal intensity |
| --- | --- |
| VNFRRIPTGPDSPPT | 45 |

Target: AgHof1
Test: as above
Outline: as §1

| Binder | SPOT peptide array binding signal intensity |
| --- | --- |
| VNFRRIPTGPDSPPT | 6 |

Target: AgHse1
Test: as above
Outline: as §1

| Binder | SPOT peptide array binding signal intensity |
| --- | --- |
| VNFRRIPTGPDSPPT | 132 |

Target: AgLsb1
Test: as above
Outline: as §1

| Binder | SPOT peptide array binding signal intensity |
| --- | --- |
| VNFRRIPTGPDSPPT | 0.5 |

Target: AgLsb4
Test: as above
Outline: as §1

| Binder | SPOT peptide array binding signal intensity |
| --- | --- |
| VNFRRIPTGPDSPPT | 5 |

Target: AgMyo5
Test: as above
Outline: as §1

| Binder | SPOT peptide array binding signal intensity |
| --- | --- |
| VNFRRIPTGPDSPPT | ≤ 0 |

Target: AgNbp2
Test: as above
Outline: as §1

| Binder | SPOT peptide array binding signal intensity |
| --- | --- |
| VNFRRIPTGPDSPPT | ≤ 0 |

Target: AgRvs167
Test: as above
Outline: as §1

| Binder | SPOT peptide array binding signal intensity |
| --- | --- |
| VNFRRIPTGPDSPPT | 3.17 |

Target: AgSho1
Test: as above
Outline: as §1

| Binder | SPOT peptide array binding signal intensity |
| --- | --- |
| VNFRRIPTGPDSPPT | 1 |

Target: AgSla1-D1-D2
Test: as above
Outline: as §1

| Binder | SPOT peptide array binding signal intensity |
| --- | --- |
| VNFRRIPTGPDSPPT | ≤ 0 |

Target: AgSla1-D3
Test: as above
Outline: as §1

| Binder | SPOT peptide array binding signal intensity |
| --- | --- |
| VNFRRIPTGPDSPPT | 0.5 |

Target: CaAbp1-D1
Test: as above
Outline: as §1

| Binder | SPOT peptide array binding signal intensity |
| --- | --- |
| VNFRRIPTGPDSPPT | ≤ 0 |

Target: CaAbp1-D2
Test: as above
Outline: as §1

| Binder | SPOT peptide array binding signal intensity |
| --- | --- |
| VNFRRIPTGPDSPPT | ≤ 0 |

Target: CaBbc1
Test: as above
Outline: as §1

| Binder | SPOT peptide array binding signal intensity |
| --- | --- |
| VNFRRIPTGPDSPPT | 6.75 |

Target: CaBem1-D1
Test: as above
Outline: as §1

| Binder | SPOT peptide array binding signal intensity |
| --- | --- |
| VNFRRIPTGPDSPPT | 6 |

Target: CaBzz1-D1
Test: as above
Outline: as §1

| Binder | SPOT peptide array binding signal intensity |
| --- | --- |
| VNFRRIPTGPDSPPT | 41 |

Target: CaBzz1-D2
Test: as above
Outline: as §1

| Binder | SPOT peptide array binding signal intensity |
| --- | --- |
| VNFRRIPTGPDSPPT | 16.5 |

Target: CaCyk3
Test: as above
Outline: as §1

| Binder | SPOT peptide array binding signal intensity |
| --- | --- |
| VNFRRIPTGPDSPPT | 6 |

Target: CaFus1
Test: as above
Outline: as §1

| Binder | SPOT peptide array binding signal intensity |
| --- | --- |
| VNFRRIPTGPDSPPT | 141 |

Target: CaHof1
Test: as above
Outline: as §1

| Binder | SPOT peptide array binding signal intensity |
| --- | --- |
| VNFRRIPTGPDSPPT | ≤ 0 |

Target: CaHse1
Test: as above
Outline: as §1

| Binder | SPOT peptide array binding signal intensity |
| --- | --- |
| VNFRRIPTGPDSPPT | 3.5 |

Target: CaLsb1
Test: as above
Outline: as §1

| Binder | SPOT peptide array binding signal intensity |
| --- | --- |
| VNFRRIPTGPDSPPT | ≤ 0 |

Target: CaLsb4
Test: as above
Outline: as §1

| Binder | SPOT peptide array binding signal intensity |
| --- | --- |
| VNFRRIPTGPDSPPT | 18.5 |

Target: CaMyo5
Test: as above
Outline: as §1

| Binder | SPOT peptide array binding signal intensity |
| --- | --- |
| VNFRRIPTGPDSPPT | 0.5 |

Target: CaNbp2
Test: as above
Outline: as §1

| Binder | SPOT peptide array binding signal intensity |
| --- | --- |
| VNFRRIPTGPDSPPT | 113 |

Target: CaRvs167
Test: as above
Outline: as §1

| Binder | SPOT peptide array binding signal intensity |
| --- | --- |
| VNFRRIPTGPDSPPT | 1.33 |

Target: CaRvs167-3
Test: as above
Outline: as §1

| Binder | SPOT peptide array binding signal intensity |
| --- | --- |
| VNFRRIPTGPDSPPT | 115 |

Target: CaSho1
Test: as above
Outline: as §1

| Binder | SPOT peptide array binding signal intensity |
| --- | --- |
| VNFRRIPTGPDSPPT | 94.5 |

Target: CaSla1-D1-D2
Test: as above
Outline: as §1

| Binder | SPOT peptide array binding signal intensity |
| --- | --- |
| VNFRRIPTGPDSPPT | ≤ 0 |

Target: CaSla1-D3
Test: as above
Outline: as §1

| Binder | SPOT peptide array binding signal intensity |
| --- | --- |
| VNFRRIPTGPDSPPT | ≤ 0 |

Target: ScAbp1
Test: as above
Outline: as §1

| Binder | SPOT peptide array binding signal intensity |
| --- | --- |
| VNFRRIPTGPDSPPT | 4 |

Target: ScBbc1
Test: as above
Outline: as §1

| Binder | SPOT peptide array binding signal intensity |
| --- | --- |
| VNFRRIPTGPDSPPT | 2 |

Target: ScBem1-D1
Test: as above
Outline: as §1

| Binder | SPOT peptide array binding signal intensity |
| --- | --- |
| VNFRRIPTGPDSPPT | ≤ 0 |

Target: ScBzz1-D1
Test: as above
Outline: as §1

| Binder | SPOT peptide array binding signal intensity |
| --- | --- |
| VNFRRIPTGPDSPPT | 6 |

Target: ScBzz1-D2
Test: as above
Outline: as §1

| Binder | SPOT peptide array binding signal intensity |
| --- | --- |
| VNFRRIPTGPDSPPT | 8.5 |

Target: ScCyk3
Test: as above
Outline: as §1

| Binder | SPOT peptide array binding signal intensity |
| --- | --- |
| VNFRRIPTGPDSPPT | 1.5 |

Target: ScFus1
Test: as above
Outline: as §1

| Binder | SPOT peptide array binding signal intensity |
| --- | --- |
| VNFRRIPTGPDSPPT | 30 |

Target: ScHof1
Test: as above
Outline: as §1

| Binder | SPOT peptide array binding signal intensity |
| --- | --- |
| VNFRRIPTGPDSPPT | 0.5 |

Target: ScHse1
Test: as above
Outline: as §1

| Binder | SPOT peptide array binding signal intensity |
| --- | --- |
| VNFRRIPTGPDSPPT | 278 |

Target: ScLsb1
Test: as above
Outline: as §1

| Binder | SPOT peptide array binding signal intensity |
| --- | --- |
| VNFRRIPTGPDSPPT | ≤ 0 |

Target: ScLsb2
Test: as above
Outline: as §1

| Binder | SPOT peptide array binding signal intensity |
| --- | --- |
| VNFRRIPTGPDSPPT | ≤ 0 |

Target: ScLsb3
Test: as above
Outline: as §1

| Binder | SPOT peptide array binding signal intensity |
| --- | --- |
| VNFRRIPTGPDSPPT | 79 |

Target: ScLsb4
Test: as above
Outline: as §1

| Binder | SPOT peptide array binding signal intensity |
| --- | --- |
| VNFRRIPTGPDSPPT | 11 |

Target: ScMyo3
Test: as above
Outline: as §1

| Binder | SPOT peptide array binding signal intensity |
| --- | --- |
| VNFRRIPTGPDSPPT | ≤ 0 |

Target: ScMyo5
Test: as above
Outline: as §1

| Binder | SPOT peptide array binding signal intensity |
| --- | --- |
| VNFRRIPTGPDSPPT | ≤ 0 |

Target: ScNbp2
Test: as above
Outline: as §1

| Binder | SPOT peptide array binding signal intensity |
| --- | --- |
| VNFRRIPTGPDSPPT | 35.5 |

Target: ScPex13
Test: as above
Outline: as §1

| Binder | SPOT peptide array binding signal intensity |
| --- | --- |
| VNFRRIPTGPDSPPT | 22.8 |

Target: ScRvs167
Test: as above
Outline: as §1

| Binder | SPOT peptide array binding signal intensity |
| --- | --- |
| VNFRRIPTGPDSPPT | 0.167 |

Target: ScSho1
Test: as above
Outline: as §1

| Binder | SPOT peptide array binding signal intensity |
| --- | --- |
| VNFRRIPTGPDSPPT | 96.5 |

Target: ScSla1-D1-D2
Test: as above
Outline: as §1

| Binder | SPOT peptide array binding signal intensity |
| --- | --- |
| VNFRRIPTGPDSPPT | ≤ 0 |

Target: ScSla1-D3
Test: as above
Outline: as §1

| Binder | SPOT peptide array binding signal intensity |
| --- | --- |
| VNFRRIPTGPDSPPT | 2.5 |

Target: SpAbp1-D1
Test: as above
Outline: as §1

| Binder | SPOT peptide array binding signal intensity |
| --- | --- |
| VNFRRIPTGPDSPPT | ≤ 0 |

Target: SpBbc1
Test: as above
Outline: as §1

| Binder | SPOT peptide array binding signal intensity |
| --- | --- |
| VNFRRIPTGPDSPPT | ≤ 0 |

Target: SpBzz1-D1
Test: as above
Outline: as §1

| Binder | SPOT peptide array binding signal intensity |
| --- | --- |
| VNFRRIPTGPDSPPT | 50 |

Target: SpBzz1-D2
Test: as above
Outline: as §1

| Binder | SPOT peptide array binding signal intensity |
| --- | --- |
| VNFRRIPTGPDSPPT | 0.25 |

Target: SpCyk3
Test: as above
Outline: as §1

| Binder | SPOT peptide array binding signal intensity |
| --- | --- |
| VNFRRIPTGPDSPPT | ≤ 0 |

Target: SpHof1
Test: as above
Outline: as §1

| Binder | SPOT peptide array binding signal intensity |
| --- | --- |
| VNFRRIPTGPDSPPT | 178 |

Target: SpHof1-2
Test: as above
Outline: as §1

| Binder | SPOT peptide array binding signal intensity |
| --- | --- |
| VNFRRIPTGPDSPPT | 6 |

Target: SpHof1-3
Test: as above
Outline: as §1

| Binder | SPOT peptide array binding signal intensity |
| --- | --- |
| VNFRRIPTGPDSPPT | 0.75 |

Target: SpHse1
Test: as above
Outline: as §1

| Binder | SPOT peptide array binding signal intensity |
| --- | --- |
| VNFRRIPTGPDSPPT | 192 |

Target: SpLsb1
Test: as above
Outline: as §1

| Binder | SPOT peptide array binding signal intensity |
| --- | --- |
| VNFRRIPTGPDSPPT | ≤ 0 |

Target: SpLsb4
Test: as above
Outline: as §1

| Binder | SPOT peptide array binding signal intensity |
| --- | --- |
| VNFRRIPTGPDSPPT | 27.5 |

Target: SpMyo1
Test: as above
Outline: as §1

| Binder | SPOT peptide array binding signal intensity |
| --- | --- |
| VNFRRIPTGPDSPPT | 2.5 |

Target: SpNbp2
Test: as above
Outline: as §1

| Binder | SPOT peptide array binding signal intensity |
| --- | --- |
| VNFRRIPTGPDSPPT | 14.5 |

Target: SpPex13
Test: as above
Outline: as §1

| Binder | SPOT peptide array binding signal intensity |
| --- | --- |
| VNFRRIPTGPDSPPT | ≤ 0 |

Target: SpRvs167
Test: as above
Outline: as §1

| Binder | SPOT peptide array binding signal intensity |
| --- | --- |
| VNFRRIPTGPDSPPT | 10.7 |

Target: SpSla1-D1-D2
Test: as above
Outline: as §1

| Binder | SPOT peptide array binding signal intensity |
| --- | --- |
| VNFRRIPTGPDSPPT | ≤ 0 |

Target: SpSla1-D3
Test: as above
Outline: as §1

| Binder | SPOT peptide array binding signal intensity |
| --- | --- |
| VNFRRIPTGPDSPPT | ≤ 0 |
